# High-throughput results from PubChem.
# Compounds with a hit are over-represented: about 8.9% of the library has one in this group of screens.
# IMPase inh: cell-permeable inhibitors of inositol monophosphatase (IMPase). inhibition (IP1 accumulation), % at 46.1 µM. CHO-M1 cells, IP1 accumulation, HTRF TR-FRET ratio. P97697. 120,000 tested, under 10 active; active = well fitted curve in the direction sought with a large enough effect in the signal ratio, not every such curve was filed as active; inconclusive = small, poorly fitted or top-dose-only effect, or a change in a side signal; inactive = no such curve, though single readings can be large or run the other way; the % refers to the signal ratio;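 note: cells stimulated with carbachol in lithium chloride buffer; plate controls were DMSO basal wells for no effect and reference inhibitor wells for full effect; higher means more IMPase inhibition seen as more IP1 and lower FRET ratio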
# Target sequence (P97697 whole entry, looked up): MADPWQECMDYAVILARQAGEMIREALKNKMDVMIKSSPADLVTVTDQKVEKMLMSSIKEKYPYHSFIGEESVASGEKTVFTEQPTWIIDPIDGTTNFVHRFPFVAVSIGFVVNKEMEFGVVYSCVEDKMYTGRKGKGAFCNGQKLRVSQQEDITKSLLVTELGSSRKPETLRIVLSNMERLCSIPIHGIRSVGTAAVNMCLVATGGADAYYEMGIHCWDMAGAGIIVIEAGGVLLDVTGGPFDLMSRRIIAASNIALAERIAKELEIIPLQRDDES
#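 Elevated IP1 in lysates lowers TR-FRET signal (665/620 ratio and 620 channel reported). Cells were CHO-M1, given carbachol (50 uM as added) plus 50mM LiCl, pH 7.4, 30 min, 37C; compounds titrated up to 46 uM; AC50 by Hill equation.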
# ALDH1A1 inh: ALDH1A1 (human) enzyme inhibition; P00352; Purified ALDH1A1, NADH fluorescence, propionaldehyde substrate; Potency, µM (series often up to 75.3 µM), without a hit: at the top dose activity, negative = inhibition, hits mostly inhibitors; hit rate 7.3% among 220,000; AID 1030; active = well fitted inhibition curve with a large enough effect, not every such curve was filed as active; inconclusive = small, poorly fitted or top-dose-only effect, or another doubt; inactive = no such curve, though single readings can be large or run the other way;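 note: potency is the fitted concentration of half-maximal effect; plate controls were no enzyme wells and a reference inhibitor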
# IMPase Li cell: IMPase inhibition in cells with lithium potentiation; CHO-M1 cells, IP1 TR-FRET (IP-One), carbachol + lithium; Potency, µM (doses to about 59.4 µM), inactives show at the top dose activity, negative = IMPase inhibition, usual class: inhibitors; hit rate 0.35% among 210,000;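 note: IP1 builds up when IMPase is blocked and the TR-FRET signal falls; potency is the fitted concentration of half-maximal effect; plate controls were basal vehicle for no effect and high inhibitor control for full effect; nearly all actives have a fitted effect of over 50% in size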
#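 IP1 accumulation measured by competitive TR-FRET in lysed CHO-M1 cells after 30 min compound exposure at 37C, with a small lithium addition to potentiate weak responses. Hill-equation AC50 from ratio and donor-channel data.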
# ALOX12 inhib: blocks human 12-lipoxygenase activity; P18054; purified 12-hLO, xylenol orange hydroperoxide absorbance; Potency, µM (top dose mostly 57.1 µM), for the others: top-dose activity change, negative = inhibition, hits mostly inhibitors; hit rate 0.12% among 150,000; AID 1452; note: potency is the fitted concentration of half-maximal effect; nearly all actives have a fitted effect of over 55% in size
#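 150 nM 12hLO, 25 mM Hepes pH 7.0 + 0.01% Triton X-100; cpd preinc 15 min RT; 40 uM arachidonic acid, 30 min RT; Fe-XO 30 min; A573/A405 ratio as read-out.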
# NPSR antagonist: blocks cAMP signaling of the human neuropeptide S receptor. Q6W5P4. CHO-NPSR cells, cAMP TR-FRET, antagonist mode. Potency, µM (series often up to 38.3 µM), inactives show top-dose activity change, negative = inhibition, actives largely listed as inhibitors. hit rate 1% among 220,000. AID 1461; note: potency is the fitted concentration of half-maximal effect; nearly all actives have a fitted effect of over 50% in size
# HPGD inh: blocks human HPGD enzyme activity; AID 894; Potency, µM, inactives show top-dose activity change, negative = inhibition, most hits filed as inhibitors; hit rate 4.3% among 150,000; P15428; purified HPGD, NADH fluorescence kinetic, PGE2 substrate; active = well fitted inhibition curve with a large enough effect, not every such curve was filed as active; inconclusive = small, poorly fitted or top-dose-only effect, or another doubt; inactive = no such curve, though single readings can be large or run the other way; note: potency is the fitted concentration of half-maximal effect
# Target sequence (P15428 whole entry, looked up): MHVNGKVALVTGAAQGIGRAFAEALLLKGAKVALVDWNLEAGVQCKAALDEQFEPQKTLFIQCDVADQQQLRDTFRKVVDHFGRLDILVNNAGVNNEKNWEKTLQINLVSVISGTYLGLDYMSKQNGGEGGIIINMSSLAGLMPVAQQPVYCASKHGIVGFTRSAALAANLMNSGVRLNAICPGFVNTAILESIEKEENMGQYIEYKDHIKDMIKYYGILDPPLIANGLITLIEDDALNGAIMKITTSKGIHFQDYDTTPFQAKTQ
#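 20 nM HPGD preincubated 15 min at room temperature with compound in 50 mM Tris-HCl pH 8, 0.01% Tween 20. Started with 1 mM NAD+ and 30 uM prostaglandin E2; NADH fluorescence (360/450 nm) read 5 times over 30-s intervals, last minus first.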
# * marks the source's active call; other numbers are inactive results; ? = inconclusive; . = no result shown; [ ] = remark or other dose. Unless noted, calls come from the whole dose curve; as a rule, active = well fitted curve in the direction sought with a large enough effect; inconclusive = small, poorly fitted or top-dose-only effect, or another doubt; inactive = no such curve, though single readings can be large; an effect the other way counts as inactive or inconclusive. Unless noted, % is set by controls: 0 for no effect and ±100 for the full control effect.
SMILES,IMPase inh,ALDH1A1 inh,IMPase Li cell,ALOX12 inhib,NPSR antagonist,HPGD inh
Cc1nn(CC(O)CN2c3ccccc3Sc3ccccc32)c(C)c1Br (configuration not stated),9,7%,13%[38.3 µM],-15%,6.3µM*,-9%
CCCCNC(=O)C1CCC(CNS(=O)(=O)c2ccc(C)cc2)CC1 (configuration not stated),.,10µM*,-1%,.,3%,.
COc1ccc(CNC(=O)c2ccc(C)o2)cc1,-9[0.0738 µM],-9%,5%,2%,-2%[46.1 µM],3.5µM*
CC(C)(C)NC(=O)CN(C(=O)CSc1nnc(COc2ccccc2)o1)c1cccc(F)c1,-2,5%,24%[38.3 µM],1%,-22%[46.1 µM],-1%
CN1CCC[C@@H](CC2c3ccccc3Sc3ccccc32)C1,18[20.6 µM],8%[20.9 µM],25%,4%[25.6 µM],.,-2%
COC(=O)c1cc2oc(C)cc2n1CC(=O)N1CCCc2ccccc21,7,20µM*,17%[38.3 µM],-12%,-15%[46.1 µM],-17%
CCc1ccc(-n2c(Cc3ccccc3)n[nH]c2=S)cc1,.,-13%,4%,.,-23%,.
S=C1NC2=C(CCCC2=C2SCCS2)C(c2ccccc2)N1 (configuration not stated),.,0.35µM*,11%,.,-33%,.
CN(C)S(=O)(=O)c1ccc(S(=O)(=O)N(CC(=O)Nc2ccccc2)Cc2ccco2)cc1,-5,7%,-12%[38.3 µM],-2%,-20%[46.1 µM],1%
CC(C)(C)c1cc(-c2csc(Nc3ccccc3)[n+]2Cc2ccc(C(=O)O)cc2)cc(C(C)(C)C)c1O,.,.,.,.,13µM*,.
COc1ccc(/C=N/NS(=O)(=O)c2ccccc2)cc1OS(=O)(=O)c1ccc(C)cc1,1,7.1µM*,6%[38.3 µM],-10%,-29%[46.1 µM],-4%
CCC(C)(C)n1nnnc1C(c1ccc2ncccc2c1)N1CCN(c2nc3ccccc3s2)CC1 (configuration not stated),4[1.84 µM],1%,50%[38.3 µM],-3%,?,-17%
CCn1nc(C)c(/C=N/NC(=O)Cn2nnc(N)n2)c1C,.,.,.,.,7%,.
O=C(O)C1=C[C@@H](c2ccc(Br)cc2)C[C@@H](OCc2ccc(CO)cc2)O1,.,-1%,-9%,.,-14%,.
CCOC(=O)c1sc2nc(CSc3ccccc3)nc(N3CCCN(C)CC3)c2c1C,.,28µM*,12%,.,?,.
CN(C)C(CNC(=O)c1ccc2c(c1)S(=O)(=O)c1ccccc1C2=O)c1ccco1 (configuration not stated),.,?,-1%,.,16%,.
O=C1C2C3C=CC(C2C(=O)N1c1ccc(O)cc1)C1C2C(=O)N(c4ccc(O)cc4)C(=O)C2C31 (configuration not stated),.,.,.,.,10%,.
COc1cccc(CN2CCN(C(=O)Nc3ccc([N+](=O)[O-])cc3)CC2)c1,.,?,6%,.,47%,.
COC(=O)NC(=C(Cl)Cl)S(=O)(=O)c1ccccc1,16,?,-6%[38.3 µM],-10%,-30%[46.1 µM],1%
O=C(Nc1cc(Cl)ccc1O)c1cc2n(n1)C(C(F)(F)F)CC(c1ccc3c(c1)OCO3)N2 (configuration not stated),3,-8%,17%,-1%,6.3µM*,-9%
O=C(NCc1cccs1)C1CCCCC1,3,15%,24%[38.3 µM],-3%,-4%[46.1 µM],14µM*
COc1ccc(C(=O)N2CCN(S(=O)(=O)c3ccc(F)cc3)CC2)cc1OC,.,1%,1%,.,8%,.
CCOC(=O)C1(Cc2cccc(OC)c2)CCCN(C(=O)c2cc(C)[nH]n2)C1 (configuration not stated),.,?,6%,.,3%,.
Cn1c(C(=O)N2CCCC(C(=O)NCc3cccs3)C2)cc2sccc21 (configuration not stated),-8,?,12%[38.3 µM],8%,-11%[46.1 µM],-25%
CCCCOC(=O)c1[nH]c2c(c1C)C(=O)CC(c1cc(OC)c(OC)c(OC)c1)C2 (configuration not stated),2,5µM*,40%[38.3 µM],-4%,-24%[46.1 µM],-4%
COc1ccc(Nc2ccc3c(c2)=NC2(CCCCC2)[N+]=3[O-])cc1,?,3.5µM*,97%[38.3 µM],-22%,?,-16%
COC(=O)c1ccc(NC(=S)N2CCN(Cc3ccccc3Cl)CC2)cc1,.,-8%,5%,.,45%,.
COc1ccccc1NC(=O)C1=C(C)NC(SCC(=O)c2ccc(C)cc2)=C(C#N)C1c1ccco1 (configuration not stated),-4,-91%,?,-15%,6.3µM*,?
Cc1ccc(-c2csc(NC(=O)c3ccc(-c4ccccc4)cc3)n2)o1,-6,20µM*,34%[38.3 µM],?,-11%[46.1 µM],?
